This is part of a sample that, as a whole, favours compounds with a hit. Of some 83,000 tested, about 20% had one in any assay.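 How to read the values: 0–100, growth inhibition (40 = 60% inhibited); 0, no net growth; -100 to 0, cell death (-40 = 40% of starting cells died; -100 = all dead).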 A number with no mark means an inactive call. Activity calls are given as the source filed them. How the source made its calls: active means growth percent below 10; inactive means the rest.
What follows are molecules tested on U251 CNS (assay: NCI-60 one-dose screen, 48 h (100 = growth as untreated, 0 = no growth, -100 = all killed)). Conditions: 10 µM unless noted.
Molecule `O=C(/C=C/CN1CCOCC1)Nc1cc2c(Nc3cccc(Cl)c3F)ncnc2cc1OCCOC(F)F` has a growth of 94.1%.
Work on `Cc1oc2nc[nH]c(=O)c2c1C(=O)/C=C/c1ccc(Cl)cc1` yielded a growth of 24.3%.
For `CCn1cc(C2NC(=O)c3cc(F)ccc3N2)c2cccc(Cl)c21` (stereo not given), the growth was -14.2% (active).
`CN(C)C/C=C/C(=O)Nc1cc2c(Nc3ccc(F)c(Cl)c3F)ncnc2cc1OCCOC(F)F` was tested, and the growth was 27.9%.
`CC(=O)Nc1ccc2c(c1)/C(=C\C=C/c1ccc([N+](C)(C)C)cc1)c1ccccc1-2` showed a growth of 26%.
In the case of `c1ccc([P+](CCC[P+](c2ccccc2)(c2ccccc2)c2ccccc2)(c2ccccc2)c2ccccc2)cc1`, the growth was 40%.
For `COc1ccc2c(c1)NC(=O)CN2c1nc(C)nc2ccccc12`, the growth was 16.2%.
`CCCCCC/C=C\CCCCCCCCOc1ccc(CCOP(=O)(O)OCC[N+](C)(C)C)cc1` was tested, and the growth was 27.5%.
`O=C(Nc1ccc(I)cc1)c1cc([N+](=O)[O-])ccc1O` showed a growth of 31.1%.
For `NC(=O)c1c(NC(=O)c2ccc3c(c2)OCO3)sc2c1CCC(=O)C2`, the growth was -9.21% (active).
With `O=C(CNC(=O)c1cccc2ccccc12)Nc1ccccc1Oc1ccccc1` the growth was 11.5%.
`COC12CC(=O)C(C(C)=O)=C(O)C1(C)c1c(O)c(C)c(O)c(C(C)=O)c1O2` (stereo not given) gave a growth of 57.2%.
`O=S(=O)(NCCCNc1nccc(-c2c(-c3ccccc3)nc3sccn23)n1)c1ccc(F)cc1` was tested, and the growth was 46.4%.
`CCCCOc1nc2c(C)cccc2cc1C1CNC(=O)c2ccccc2N1` (stereo not given) was tested, and the growth was 63.7%.
With `C=CCN=C1NC(=O)/C(=C/c2cc(C(C)(C)C)c(O)c(C(C)(C)C)c2)S1` the growth was 77%.
`Nc1nc(-c2ccccc2)cs1` was tested, and the growth was 98.9%.
`CC[C@H](C)[C@@H]1NC(=O)[C@H]([C@@H](C)O)NC(=O)C(Cc2ccccc2)NC(=O)[C@@H]2CCCN2C(=O)C(C(C)C)NC(=O)C(Cc2ccccc2)NC(=O)CNC(=O)[C@@H]2CCCN2C1=O` (stereo not given in full) showed a growth of 67%.
`CCN(CC)CCSc1c2ccc(Cl)cc2nc2ccc(OC)cc12` was tested, and the growth was 93%.
Molecule `Cc1cc2c(C(C)C)c(O)c(O)c(C=NCCCCC(=O)O)c2c(O)c1-c1c(C)cc2c(C(C)C)c(O)c(O)c(C=NCCCCC(=O)O)c2c1O` has a growth of 24%.
`COc1ccc(Cn2cc(COc3cc(/C=C/C(=O)c4cc(OC)c(OC)c(OC)c4)ccc3OC)nn2)cc1` showed a growth of 44.6%.
In the case of `Cc1ccc(C2=NN(c3ccc(S(=O)(=O)NC(=O)NCc4ccccc4)cc3)C(c3ccc(N(C)C)cc3)C2)c(C)c1` (stereo not given), the growth was 22.6%.
For `c1ccc2c(c1)Oc1ccccc1C2C1c2ccccc2Oc2ccccc21`, the growth was 99.3%.
`COc1ccc(S(=O)(=O)Nc2cc(/C=C\c3cc(OC)c(OC)c(OC)c3)cc(OC)c2OC)cc1OC` gave a growth of 23.1%.
`COC1=CC(c2ccc[nH]2)=N/C1=C\c1[nH]c(C)c(CCCn2cc(CCCCCCCCC[C@@H]3Cc4cc(O)ccc4C4CC[C@]5(C)[C@@H](O)CC[C@H]5C43)nn2)c1C` (stereo not given in full) was tested, and the growth was 44.1%.

The molecules below were run on PC-3 prostate in the same assay as above. Conditions: 10 µM unless noted.
`CC(C)(C)c1cc(-c2nc3ccc(N4CCN(CCO)CC4)cc3[nH]2)cc(C(C)(C)C)c1O` was tested, and the growth was 58.3%.
Molecule `CCOC(=O)/C=C\C(=O)NC(N)=O` has a growth of 83.5%.
`CCC#CC[C@H]1C/C=C2/C(=O)C=C[C@@H]2C/C=C\CCCC(=O)O1` was tested, and the growth was -19.7% (active).
In the case of `O=C(Cc1c(F)cccc1Cl)Nc1ccc(S(=O)(=O)Nc2ncccn2)cc1`, the growth was 100%.
Work on `C=CCc1cc(Cl)cc2c(OC(C)=O)c(C(C)=O)c(-c3ccccc3)nc12` yielded a growth of 96%.
For `Cc1c(C(=O)NCc2ccccc2)[n+](=O)c2cc(F)ccc2n1[O-]`, the growth was 81.9%.
`C=CCOc1cccc(/C=C/C(=O)c2sc(Nc3cccnc3)nc2C)c1` showed a growth of 44.6%.
For `COc1ccc(C(=O)c2cc(OC)c(OC)c(OC)c2)cc1/C=C/C(=O)c1ccc2c(c1)OCO2`, the growth was 24%.
`CCN(CC)S(=O)(=O)c1ccc2[nH]c(=O)cc(C(=O)Nc3ccc(OC)cc3OC)c2c1` showed a growth of 105%.
For `O=C(Nc1cc(C(F)(F)F)cc(C(F)(F)F)c1)Nc1ccc(OCc2nnc(-c3ccc(Cl)cc3)o2)c(F)c1`, the growth was 3.89% (active).
Molecule `O=C1CCCCN1CCCCC#Cc1ccccc1C#Cc1ccccn1` has a growth of 95.1%.
With `COc1ccc2c(c1)C=CC(C#N)N2C(=O)c1ccccc1` (stereo not given) the growth was 19%.
`O=C(/C=C/CN1CCOCC1)Nc1cc2c(Nc3cccc(Cl)c3F)ncnc2cc1OCCOC(F)F` gave a growth of 58.9%.
Molecule `Cc1oc2nc[nH]c(=O)c2c1C(=O)/C=C/c1ccc(Cl)cc1` has a growth of 34.2%.
For `CCn1cc(C2NC(=O)c3cc(F)ccc3N2)c2cccc(Cl)c21` (stereo not given), the growth was 22.3%.
In the case of `CN(C)C/C=C/C(=O)Nc1cc2c(Nc3ccc(F)c(Cl)c3F)ncnc2cc1OCCOC(F)F`, the growth was 11%.
`CC(=O)Nc1ccc2c(c1)/C(=C\C=C/c1ccc([N+](C)(C)C)cc1)c1ccccc1-2` showed a growth of 68.4%.
`c1ccc([P+](CCC[P+](c2ccccc2)(c2ccccc2)c2ccccc2)(c2ccccc2)c2ccccc2)cc1` was tested, and the growth was 38%.
Molecule `COc1ccc2c(c1)NC(=O)CN2c1nc(C)nc2ccccc12` has a growth of 15.1%.
Molecule `CCCCCC/C=C\CCCCCCCCOc1ccc(CCOP(=O)(O)OCC[N+](C)(C)C)cc1` has a growth of 14.8%.
For `O=C(Nc1ccc(I)cc1)c1cc([N+](=O)[O-])ccc1O`, the growth was 15.3%.
With `NC(=O)c1c(NC(=O)c2ccc3c(c2)OCO3)sc2c1CCC(=O)C2` the growth was 3.13% (active).
`O=C(CNC(=O)c1cccc2ccccc12)Nc1ccccc1Oc1ccccc1` was tested, and the growth was 2.31% (active).
`COC12CC(=O)C(C(C)=O)=C(O)C1(C)c1c(O)c(C)c(O)c(C(C)=O)c1O2` (stereo not given) was tested, and the growth was 73%.
Molecule `O=S(=O)(NCCCNc1nccc(-c2c(-c3ccccc3)nc3sccn23)n1)c1ccc(F)cc1` has a growth of 60.6%.
`CCCCOc1nc2c(C)cccc2cc1C1CNC(=O)c2ccccc2N1` (stereo not given) gave a growth of 40.1%.
Molecule `C=CCN=C1NC(=O)/C(=C/c2cc(C(C)(C)C)c(O)c(C(C)(C)C)c2)S1` has a growth of 62.4%.
In the case of `Nc1nc(-c2ccccc2)cs1`, the growth was 98.1%.
With `CC[C@H](C)[C@@H]1NC(=O)[C@H]([C@@H](C)O)NC(=O)C(Cc2ccccc2)NC(=O)[C@@H]2CCCN2C(=O)C(C(C)C)NC(=O)C(Cc2ccccc2)NC(=O)CNC(=O)[C@@H]2CCCN2C1=O` (stereo not given in full) the growth was -0.594% (active).
With `CCN(CC)CCSc1c2ccc(Cl)cc2nc2ccc(OC)cc12` the growth was 91.4%.
`Cc1cc2c(C(C)C)c(O)c(O)c(C=NCCCCC(=O)O)c2c(O)c1-c1c(C)cc2c(C(C)C)c(O)c(O)c(C=NCCCCC(=O)O)c2c1O` gave a growth of 29.2%.
`COc1ccc(Cn2cc(COc3cc(/C=C/C(=O)c4cc(OC)c(OC)c(OC)c4)ccc3OC)nn2)cc1` showed a growth of 44.5%.
`Cc1ccc(C2=NN(c3ccc(S(=O)(=O)NC(=O)NCc4ccccc4)cc3)C(c3ccc(N(C)C)cc3)C2)c(C)c1` (stereo not given) was tested, and the growth was 32.7%.
`c1ccc2c(c1)Oc1ccccc1C2C1c2ccccc2Oc2ccccc21` showed a growth of 85.7%.
`COc1ccc(S(=O)(=O)Nc2cc(/C=C\c3cc(OC)c(OC)c(OC)c3)cc(OC)c2OC)cc1OC` showed a growth of 34.3%.
`COC1=CC(c2ccc[nH]2)=N/C1=C\c1[nH]c(C)c(CCCn2cc(CCCCCCCCC[C@@H]3Cc4cc(O)ccc4C4CC[C@]5(C)[C@@H](O)CC[C@H]5C43)nn2)c1C` (stereo not given in full) showed a growth of 45%.
